Screening data as filed in PubChem.
The list is not random: actives were taken first. Their share in the collection is about 0.54%.
PDI inh – blocks human protein disulfide isomerase activity; AID 588391; inhibition, % at 10 µM; PDI insulin aggregation turbidity, A650, 90 min; 0.052% of 350,000 active; P07237;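 active = mean inhibition across replicates of 30% or more, whatever share of single replicates reach that level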
Rtt109 HAT inh – blocks Candida albicans Rtt109/Vps75 acetyltransferase activity. Q5AAJ8. purified Rtt109/Vps75, ThioGlo CoA-SH fluorescence, 4 h. inhibition, % at 34.9 µM. 0.16% of 330,000 active. AID 540336;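 active = inhibition of at least 50% in every replicate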
Efflux pump inh – antifungal efflux pump inhibition, Nile Red retention; S. cerevisiae Candida pump triplex; inhibition, % at 10 µM; 0.44% of 330,000 active;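 active = plate passing quality check with inhibition over a set limit, or well fluorescence over plate mean plus 4 SD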;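 note: Nile Red retained in pooled yeast measured as flow cytometry median fluorescence; 0% = buffer negative control and 100% = Enniatin B positive control; higher means more Nile Red kept so more efflux inhibition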
ERp5 inh – inhibitors of human ERp5; Q15084; ERp5 insulin aggregation, absorbance 650 nm, 90 min; inhibition, % at 9.99 µM; 0.05% of 350,000 active; AID 651711;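 active = mean replicate inhibition above about 25%, with every replicate also reaching it, limit read from the data, passing the limit was not always enough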
PvdQ acylase – P. aeruginosa PvdQ acylase inhibition | purified PvdQ acylase, fluorescence plate reader | inhibition, % at 10 µM | 0.063% of 340,000 active; in the data active = inhibition above about 30%, passing the limit was not always enough;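 note: 0% = vehicle neutral wells and 100% = reference inhibitor wells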
Yeast cmpd fluor – counter-screen for efflux pump inhibitors: compound fluorescence. shares compounds with Efflux pump inh. S. cerevisiae AD/pABC3, flow cytometry. fluorescence ratio to DMSO, % at 10 µM. 4% of 1,700 active;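 active = fluorescence ratio to DMSO above its plate's cutoff, the plate mean ratio plus 5 SD, cut at about 210% in these data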;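 note: unstained yeast with no Nile Red so the signal is compound autofluorescence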
Mdr1 pump inh – blocks the Candida albicans Mdr1 efflux pump in yeast. shares compounds with Efflux pump inh. S. cerevisiae AD/CaMDR1, Nile Red efflux, flow cytometry. inhibition, % at 10 µM. 1% of 1,700 active. AID 588518; in the data active = inhibition above about 26%;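 note: 0% = DMSO vehicle and 100% = reference inhibitor; higher means more Nile Red retained so more efflux inhibition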
CaCdr2 efflux inh – Candida Cdr2 efflux pump inhibition. shares compounds with Efflux pump inh. S. cerevisiae AD/CaCDR2, Nile Red retention, flow cytometry. Nile Red retention ratio vs DMSO, % at 10 µM. 4% of 1,700 active; in the data active = Nile Red retention ratio vs DMSO above about 190%;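 note: higher ratio means more blocking of Cdr2 efflux of the dye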
CaCdr1 efflux inh – inhibitors of Candida albicans Cdr1 efflux pump; shares compounds with Efflux pump inh; S. cerevisiae AD/CaCDR1, Nile Red efflux, flow cytometry; inhibition, % at 10 µM; 1% of 1,700 active;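 active = inhibition above the screen-wide mean plus twice its standard deviation, cut at about 32% in these data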
An asterisk follows results filed as active; · = not tested or not shown.

SMILES | PDI inh | Rtt109 HAT inh | Efflux pump inh | ERp5 inh | PvdQ acylase | Yeast cmpd fluor | Mdr1 pump inh | CaCdr2 efflux inh | CaCdr1 efflux inh
COc1ccc(CNC(=O)CCCn2c(=S)[nH]c3cc4c(cc3c2=O)OCO4)cc1 | -7 | -5 | 0 | · | -8 | · | · | · | ·
O=C(NC1CCCCC1)c1cc2ccccc2cc1O | 2 | 20 | 1.1* | 2 | 10 | 99 | 0 | 108 | 0
COc1ccc2[nH]cc(/C=C/c3cc[n+](C)cc3)c2c1 | 5 | 6 | 2 | 0 | -7 | 419* | 6 | 136 | 3
CC(=NO)C1CCC2C3CCC4=CC(=NO)CCC4(C)C3C(O)CC12C (stereo not given) | 2 | 0 | · | -3 | 2 | · | · | · | ·
COc1ccc(C(=O)NC(=S)Nc2ccc3[nH]c(=O)[nH]c3c2)c(OC)c1 | -17 | -3 | 0 | 3 | -12 | 108 | 0 | 106 | 0
COC(=O)c1ccc(/C=C(\C#N)c2nc3ccccc3s2)cc1 | 0 | 4 | 0 | · | 5 | 102 | 0 | 120 | 0
Cc1ccc(NC(=O)NCCCN2CCOCC2)cc1 | 0 | -9 | 0 | · | -14 | · | · | · | ·
